According to PubChem BioAssay (NCATS):
Records with an inconclusive call do not appear. Active and inactive are the calls of the source. The call rests on the fitted dose curve; in most records, active means well fitted curve in the direction sought with a large enough effect; inconclusive means small, poorly fitted or top-dose-only effect, or another doubt; inactive means no such curve, though single readings can be large; an effect the other way counts as inactive or inconclusive.

Columns and labels:
[1] = system: Zika virus NS2B-NS3 protease (linked construct); test: Primary screen NINDS Rhodamine qHTS for Zika virus inhibitors (AID 1347160); further: nearly all actives have a fitted effect of over 55% in size
How it was run: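 Kinetic fluorescence (Ex 480 nm, Em 540 nm) over 15 min with 1.5 microM Rhodamine110 peptide and 25 nM linked protease.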

[2] = biological target: Calcium and integrin-binding protein 1 (Homo sapiens) (UniProt Q99828); test: Primary qHTS for Identification of Calcium Integrin Binding Protein 1 (CIB1) Competitor (AID 1508620);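 further: GST tagged CIB1 binding a fluorescein labelled alphaIIb integrin peptide tracer; top concentration of the series differs between compounds; on the % scale 0 is the no-effect control and ±100 the full control effect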
Chain of Calcium and integrin-binding protein 1 (Homo sapiens) (Q99828 whole entry, looked up): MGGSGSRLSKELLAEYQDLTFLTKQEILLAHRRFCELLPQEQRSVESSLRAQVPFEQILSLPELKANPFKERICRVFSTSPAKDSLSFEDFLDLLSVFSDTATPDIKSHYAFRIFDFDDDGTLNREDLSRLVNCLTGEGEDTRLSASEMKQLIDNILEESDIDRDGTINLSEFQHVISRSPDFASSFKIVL
How it was run: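 CIB1-GST (1 uM final) and compound incubated 15 min at room temperature before adding FITC-alphaIIb peptide tracer (100 nM final). Competition for binding read by fluorescence polarization (ex 480, em 540) after another 15 min at room temperature.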

[3] = Primary qHTS for inhibitors of nuclear receptor binding SET domain protein 2 (NSD2) in an isogenic RCH-ACV NSD2 p.E1099K mutant (9B) (AID 1645876); further: nearly all actives have a fitted effect of over 70% in size
[4] = biological target: Glutathione peroxidase 1 (Homo sapiens) (UniProt P07203); test: Primary qHTS Assay for Inhibitors of Recombinant Selenoprotein Glutathione Peroxidase 1 (GPX1) (AID 1845191); further: nearly all actives have a fitted effect of over 65% in size
Chain of Glutathione peroxidase 1 (Homo sapiens) (P07203 whole entry, looked up): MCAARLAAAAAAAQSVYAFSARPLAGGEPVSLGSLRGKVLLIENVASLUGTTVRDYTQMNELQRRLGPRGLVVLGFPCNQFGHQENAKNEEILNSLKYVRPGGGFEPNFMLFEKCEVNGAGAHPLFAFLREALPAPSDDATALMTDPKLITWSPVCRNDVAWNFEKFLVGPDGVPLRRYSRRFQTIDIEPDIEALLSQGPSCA
How it was run: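 10 nM GPX1 + cpd, 30 min RT; start w/ 1 mM GSH, 0.5 mM cumene hydroperoxide, 0.5 mM NADPH, 100 nM GR, 0.01% BSA; buffer 50 mM Tris-HCl pH 7.5, 2 mM EDTA, 150 mM NaCl; Fl 340/450, 0 & 15 min.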

[5] = biological target: Phospholipid hydroperoxide glutathione peroxidase GPX4 (Homo sapiens) (UniProt P36969); test: Primary qHTS Assay for Inhibitors of Recombinant Selenoprotein Glutathione Peroxidase 4 (GPX4) (AID 1845192); further: nearly all actives have a fitted effect of over 65% in size
Chain of Phospholipid hydroperoxide glutathione peroxidase GPX4 (Homo sapiens) (P36969 whole entry, looked up): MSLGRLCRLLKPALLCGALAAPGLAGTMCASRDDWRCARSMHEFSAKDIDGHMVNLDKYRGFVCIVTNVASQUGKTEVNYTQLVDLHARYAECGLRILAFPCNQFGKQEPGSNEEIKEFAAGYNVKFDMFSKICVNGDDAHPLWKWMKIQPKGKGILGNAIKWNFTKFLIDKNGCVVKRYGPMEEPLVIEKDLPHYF
How it was run: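 NADPH consumption, followed by fluorescence at 340/450 nm between 0 and 15 min, reports GPX4 activity via coupled glutathione reductase (100 nM). Enzyme 200 nM was pre-exposed to compound 30 min; 0.5 mM cumene hydroperoxide and 1 mM GSH served as substrates.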

[6] = biological target: Luciferin 4-monooxygenase (Photinus pyralis) (UniProt P08659); test: Primary firefly luciferase (FLuc) qHTS assay for identification of artifact compounds. (AID 1845220); settings: outcome: dose series up to 54.1 µM unless noted;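 further: plate controls were DMSO vehicle for no effect and no enzyme for full effect; nearly all actives have a fitted effect of over 60% in size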
How it was run: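 Compounds sat 15 min at room temperature with 10 uM luciferin and 10 uM ATP (pH 7.6 Tris acetate). Firefly luciferase (10 nM final) was then added, and luminescence was read 5 min later. Data normalized to no-enzyme and DMSO controls were Hill-fitted.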

[7] = system: Nanoluciferase (engineered Oplophorus gracilirostris luciferase); test: Primary Nanoluciferase (NLuc) qHTS assay for identification of artifact compounds. (AID 1845222);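 further: 0% = DMSO and -100% = no enzyme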
How it was run: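 Luminescence from secreted NLuc (filtered, 1:55-diluted S16 cell medium) read 5 min after Nano-Glo substrate; compounds preincubated 15 min, RT. Hill fits of inhibition normalized to DMSO and no-enzyme.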

CRL-7250 = normal cell line; test: Cytotoxic Profiling of Annotated Libraries Using Quantitative High-Throughput Screening (AID 1296008); settings: Five cell lines viability, CellTiter-Glo ATP luminescence, 48-72 h; max response: active compounds read low; further: nearly all actives have a fitted effect of over 60% in size; on max response: on the % scale 0 is the no-effect control and ±100 the full control effect
How it was run: (§1)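 Cytotoxicity was measured as CellTiter-Glo ATP luminescence, read after 10 min at room temperature. Compound treatment of the cells lasted 48 or 72 hr at 37 degrees Celsius in a qHTS format.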

HEK293 = test: as above; settings: Five cell lines viability, CellTiter-Glo ATP luminescence, 48-72 h; max response: active compounds read low
How it was run: as §1

HaCat = test: as above; settings: Five cell lines viability, CellTiter-Glo ATP luminescence, 48-72 h; max response: active compounds read low
How it was run: as §1

NIH3T3 = test: as above; settings: Five cell lines viability, CellTiter-Glo ATP luminescence, 48-72 h; max response: active compounds read low
How it was run: as §1

C33A = test: Primary qHTS to identify gynecologic anti-cancer compounds using libraries of approved drugs and bioactive compounds (AID 1345084); settings: Gynecologic cancer cell panel viability, ATPlite luminescence, 48 h; series mostly up to 57.5 µM; further: on the % scale 0 is the no-effect control and ±100 the full control effect; nearly all actives have a fitted effect of over 55% in size
How it was run: (§2)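 Luminescence from the ATPlite ATP-monitoring reagent indicates viable cell number; lower signal means cytotoxicity. Cells received compound 16 h after seeding and were exposed for 48 h across five concentrations.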

CASKI = test: as above; settings: Gynecologic cancer cell panel viability, ATPlite luminescence, 48 h; series mostly up to 57.5 µM
How it was run: as §2

Es-2 = test: as above; settings: Gynecologic cancer cell panel viability, ATPlite luminescence, 48 h; series mostly up to 57.5 µM
How it was run: as §2

Hek293T = test: as above; settings: Gynecologic cancer cell panel viability, ATPlite luminescence, 48 h, control line for the selectivity index; series mostly up to 57.5 µM
How it was run: as §2

JEG-3 = test: as above; settings: Gynecologic cancer cell panel viability, ATPlite luminescence, 48 h; series mostly up to 57.5 µM
How it was run: as §2

OV90 = test: as above; settings: Gynecologic cancer cell panel viability, ATPlite luminescence, 48 h; series mostly up to 57.5 µM
How it was run: as §2

PA-1 = test: as above; settings: Gynecologic cancer cell panel viability, ATPlite luminescence, 48 h; series mostly up to 57.5 µM
How it was run: as §2

Tov-21-G = test: as above; settings: Gynecologic cancer cell panel viability, ATPlite luminescence, 48 h; series mostly up to 57.5 µM
How it was run: as §2

Tov112D = test: as above; settings: Gynecologic cancer cell panel viability, ATPlite luminescence, 48 h; series mostly up to 57.5 µM
How it was run: as §2

NC(=O)c1ncn2c1CN=C(c1ccccc1Br)c1cc(F)ccc1-2
inactive: Potency [1] | Potency [2] | Potency [3] | Potency [4] | Potency [5] | outcome [6] | Potency [7] | max response (CRL-7250) -2.22% | max response (HEK293) 0.36% | max response (HaCat) -12.6% | max response (NIH3T3) 1.84% | Potency (C33A) | Potency (CASKI) | Potency (Es-2) | Potency (Hek293T) | Potency (JEG-3) | Potency (OV90) | Potency (PA-1) | Potency (Tov-21-G) | Potency (Tov112D)

C[N@@+]1(CC2CC2)CC[C@]23c4c5ccc(O)c4O[C@H]2C(=O)CC[C@@]3(O)[C@H]1C5
inactive: Potency [1] | Potency [2] | Potency [3] | Potency [5] | outcome [6] | Potency [7] | max response (CRL-7250) 2.78% | max response (HEK293) 0.678% | max response (HaCat) -19.5% | max response (NIH3T3) 2.77% | Potency (C33A) | Potency (CASKI) | Potency (Es-2) | Potency (Hek293T) | Potency (JEG-3) | Potency (OV90) | Potency (PA-1) | Potency (Tov-21-G) | Potency (Tov112D)

COC(=O)CC1CC2(C(=O)c3c(O)cccc3C2(O)C(=O)OC)C(C)O1 (configuration not stated)
inactive: Potency [1] | Potency [2] | Potency [3] | Potency [4] | Potency [5] | outcome [6] | Potency [7] | max response (CRL-7250) 2.33% | max response (HEK293) -1.89% | outcome (HaCat) | max response (NIH3T3) 4.05% | Potency (C33A) | Potency (CASKI) | Potency (Es-2) | Potency (Hek293T) | Potency (JEG-3) | Potency (OV90) | Potency (PA-1) | Potency (Tov-21-G) | Potency (Tov112D)

CN1C(=O)CN=C(c2ccccc2Cl)c2cc(Cl)ccc21
inactive: Potency [1] | Potency [2] | Potency [3] | Potency [5] | outcome [6] | Potency [7] | outcome (CRL-7250) | max response (HEK293) -5.69% | max response (HaCat) 2.59% | max response (NIH3T3) 4.35% | Potency (C33A) | Potency (CASKI) | Potency (Es-2) | Potency (Hek293T) | Potency (JEG-3) | Potency (OV90) | Potency (PA-1) | Potency (Tov-21-G) | Potency (Tov112D)

COc1ccc2c3c([nH]c2c1)C(C=C(C)C)N1C(=O)C2CCCN2C(=O)C1C3 (configuration not stated)
inactive: Potency [1] | Potency [2] | Potency [4] | Potency [5] | outcome [6] | Potency [7] | max response (CRL-7250) -26.7% | max response (HEK293) -10.4% | max response (HaCat) -17.6% | max response (NIH3T3) -20.2% | Potency (C33A) | Potency (CASKI) | Potency (Es-2) | Potency (Hek293T) | Potency (JEG-3) | Potency (OV90) | Potency (PA-1) | Potency (Tov-21-G) | Potency (Tov112D)
